This is an account of results in the supplement of paper PMC10681739.

Assay [1] concerns the target T1, ETS1 (UniProt P14921).
T1 sequence: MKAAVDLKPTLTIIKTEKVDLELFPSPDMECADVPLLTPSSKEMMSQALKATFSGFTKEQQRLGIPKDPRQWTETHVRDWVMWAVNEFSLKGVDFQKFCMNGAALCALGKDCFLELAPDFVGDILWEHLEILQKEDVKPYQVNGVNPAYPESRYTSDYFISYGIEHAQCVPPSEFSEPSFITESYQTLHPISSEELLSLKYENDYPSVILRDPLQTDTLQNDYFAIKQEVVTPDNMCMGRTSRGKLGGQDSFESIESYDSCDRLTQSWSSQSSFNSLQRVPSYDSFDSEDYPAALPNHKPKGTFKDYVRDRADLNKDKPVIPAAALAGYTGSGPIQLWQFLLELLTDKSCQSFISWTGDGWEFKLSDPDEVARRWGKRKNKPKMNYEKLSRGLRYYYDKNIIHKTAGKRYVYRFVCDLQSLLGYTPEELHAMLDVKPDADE
The assay is described as follows: ETS1 binding intensity (PBM fluorescence), ETS1 alone (arbitrary fluorescence units); higher = stronger binding. Conditions: ETS1 concentration 1 nM; RUNX1 concentration 0 nM.

In assay [2] the target is RUNX1 (UniProt Q01196). Put plainly: RUNX1 binding intensity (PBM fluorescence), RUNX1 alone (arbitrary fluorescence units); higher = stronger binding. Conditions: RUNX1 concentration 2 nM; ETS1 concentration 0 nM. On the procedure: (§1)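 Cooperative gcPBM on 36-bp genomic probes with neighbouring ETS1 and RUNX1 sites. Recombinant human RUNX1 (2 nM) was incubated alone or with ETS1 (25 nM) and detected with anti-RUNX1 antibody plus Alexa488 secondary. Values are medians over 4 replicate spots; the RUNX1+ETS1 data were normalised to the RUNX1-only data. The probes sit in constant array flanks that are not printed.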

Assay [3] has as its target T1, ETS1. The assay is described as follows: ETS1 binding intensity (PBM fluorescence) in presence of RUNX1, normalised to ETS1-only experiment (arbitrary fluorescence units); higher = stronger binding. Conditions: ETS1 concentration 1 nM; RUNX1 concentration 25 nM.
The target in assay [4] is RUNX1 (UniProt Q01196). Put plainly: RUNX1 binding intensity (PBM fluorescence) in presence of ETS1, normalised to RUNX1-only experiment (arbitrary fluorescence units); higher = stronger binding. The note with it: RUNX1 concentration 2 nM; ETS1 concentration 25 nM. Here is the method: as §1
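Throughout, for RUNX1 binding intensity (PBM fluorescence) in presence of ETS1, normalised to RUNX1-only experiment: Full-length recombinant human ETS1 or RUNX1 bound to double-stranded 36-bp genomic probes on microarrays, detected by protein-specific primary antibody and Alexa488 secondary, spot fluorescence as median of four replicate spots.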
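Throughout, for RUNX1 binding intensity (PBM fluorescence), RUNX1 alone: Full-length recombinant human RUNX1 bound to double-stranded 36-bp genomic probes on a high-density microarray, scored as Alexa488 fluorescence per spot via anti-RUNX1 antibody, median of four replicate spots.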

Chain of RUNX1 (Q01196 whole entry): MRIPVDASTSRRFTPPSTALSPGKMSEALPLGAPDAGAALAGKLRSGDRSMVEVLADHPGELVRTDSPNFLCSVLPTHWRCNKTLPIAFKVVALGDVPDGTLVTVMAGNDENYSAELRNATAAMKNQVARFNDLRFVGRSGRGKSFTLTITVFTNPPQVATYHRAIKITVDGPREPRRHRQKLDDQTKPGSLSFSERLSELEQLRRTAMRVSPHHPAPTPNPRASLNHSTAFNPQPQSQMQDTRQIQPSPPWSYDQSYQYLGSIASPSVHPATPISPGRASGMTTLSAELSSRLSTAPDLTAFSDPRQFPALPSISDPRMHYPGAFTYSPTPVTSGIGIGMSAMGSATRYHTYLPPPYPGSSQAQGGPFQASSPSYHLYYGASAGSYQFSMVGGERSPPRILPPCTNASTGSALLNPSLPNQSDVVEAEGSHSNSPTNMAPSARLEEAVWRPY

Regarding GTTGGGAGGCGCACATCCGGCGGTTACCCGGTGCTT, the ETS1 binding intensity in assay [1] was 2360; in assay [3] it was 3090. The RUNX1 binding intensity in assay [2] was 785; in assay [4], 1560.

Regarding GTCACAGGAAAGAAGGAGCCTCGCCTTAACCGCACC, the ETS1 binding intensity is 447 in assay [1] and 2930 in assay [3]. Also, the RUNX1 binding intensity in assay [2] was determined as 1170; in assay [4], 1310.

As for CAGCTTTCCGGCCTGCAGCACAGGCAATGTGGTTTT, the ETS1 binding intensity in assay [1] was found to be 341; in assay [3], 554. Also, the RUNX1 binding intensity in assay [2] was 1020; in assay [4] it was 2150.

As for CACCCGCCCCCCGGAAGTGCCGGTGGTTGGGCTCCG, the ETS1 binding intensity in assay [1] turned out to be 5120; in assay [3], 7610. Besides, the RUNX1 binding intensity was 703 in assay [2] and 1540 in assay [4].

For CTTATCTTCTTCCTGTGAGCTGTGTGTGGGTGGCTC, the ETS1 binding intensity in assay [1] was 489; in assay [3], 397. The RUNX1 binding intensity in assay [2] is 942; in assay [4] it was 1580.

For the sequence AGGCCCGGATACCCGCCCCCAAAACCGCGTCCACAA, the ETS1 binding intensity was 523 in assay [1] and 1050 in assay [3]. Further, the RUNX1 binding intensity in assay [2] is 1040; in assay [4], 1090.

For CAACAACCGGAAGTGGGGCGGGCCGCAGTACCCGCC, the values for the ETS1 binding intensity in assay [1] and in assay [3] were 14900 and 15800, respectively. In addition, the RUNX1 binding intensity in assay [2] was 701; in assay [4], 3010.

In the case of CCTCCTCCAGACCATCCTGGAAACCACTGCCGTTCT, the ETS1 binding intensity in assay [1] came out at 561; in assay [3], 488. Further, the RUNX1 binding intensity in assay [2] turned out to be 1380; in assay [4] it was 1360.

Consider CCCTTGCCAGAGGAAGCCACTGCCACCGCAGAAGCA, for which the ETS1 binding intensity turned out to be 417 in assay [1] and 1740 in assay [3]. Moreover, the RUNX1 binding intensity was 970 in assay [2] and 1080 in assay [4].

With CCGCGCCGCTTCCTCCAGACACCGCAAGGGGGTGCT, the ETS1 binding intensity in assay [1] came out at 325; in assay [3] it was 446. Besides, the RUNX1 binding intensity in assay [2] was found to be 893; in assay [4] it was 1660.

With GAGGGCCTGGGAGGAAGTGGGTTTTGCATACAGTCC, the ETS1 binding intensity in assay [1] is 1870; in assay [3] it was 2510. In addition, the results for the RUNX1 binding intensity in assay [2] and in assay [4] were 673 and 1330, respectively.
